Reference: PubChem BioAssay (NCATS)
Values joined by “and” are separate entries in the source; they are usually repeats but may differ in a detail not shown here. Identical values can stand only once. A number with no mark means an inactive call. Inconclusive results are not listed. Active and inactive are the calls of the source. Unless noted, calls come from the whole dose curve; as a rule, active = well fitted curve in the direction sought with a large enough effect; inconclusive = small, poorly fitted or top-dose-only effect, or another doubt; inactive = no such curve, though single readings can be large; an effect the other way counts as inactive or inconclusive.

Assays:
[1] = Cell Viability - BJ (AID 421; calls by dose curve;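 note: potency is the fitted concentration of half-maximal effect; cells exposed to compound for 40 hours at 37 °C before readout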); conditions: BJ fibroblast viability, qHTS
Outline: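 Normal human BJ foreskin fibroblasts, 1500/well in complete medium, treated 40 hr at 37 °C. Cellular ATP by CellTiter-Glo luminescence; normalized to DMSO and 100 uM tamoxifen, AC50 from Hill fit.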

[2] = Cell Viability - Jurkat (AID 426;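 active = dose-dependent loss of cell ATP signal giving a full or clear fitted curve, ranked by lower potency value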; note: potency is the fitted concentration of half-maximal effect); conditions: qHTS
Outline: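 Jurkat (clone E6-1, human T-cell leukemia) cells, 5000/well in complete medium, were exposed to compound for 40 hr at 37 °C. Viability was read as intracellular ATP by CellTiter-Glo luminescence; AC50 came from Hill fits of concentration-response data.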

[3] = Cell Viability - Hek293 (AID 427;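 active = compounds whose dose-response curve shows a full or clear partial loss of cell viability, called from curve shape rather than a numeric limit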;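 note: potency is the fitted concentration of half-maximal effect; cells exposed to compound for 40 hours at 37 °C before reading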); conditions: qHTS
Outline: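 HEK293 cells in complete medium were exposed to compound for 40 hr at 37 °C, then cellular ATP was read by CellTiter-Glo luminescence. Data were normalized to DMSO (basal) and 100 uM tamoxifen (100% inhibition), and AC50 came from Hill fits.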

[4] = Cell Viability - MRC5 (AID 434; calls by dose curve;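 note: potency is the fitted concentration of half-maximal effect; potency reflects cytotoxicity seen as loss of intracellular ATP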); conditions: MRC5 lung fibroblast viability, qHTS
Outline: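 MRC5 normal human lung fibroblasts, 1500 cells/well, exposed to compound for 40 hr at 37 C. Cellular ATP was read by CellTiter-Glo luminescence; data normalized to DMSO and 100 uM tamoxifen, with AC50 from Hill fits.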

[5] = Cell Viability - SK-N-SH (AID 435; calls by dose curve;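 note: potency is the fitted concentration of half-maximal effect; compound exposure lasted 40 h at 37 °C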); conditions: SK-N-SH neuroblastoma cell viability qHTS
Outline: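 SK-N-SH human neuroblastoma cells (1500/well) were exposed to compounds in complete medium for 40 h at 37 °C, and intracellular ATP was then measured by CellTiter-Glo luminescence. AC50 was taken from Hill fits, normalized to DMSO and 100 uM tamoxifen.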

[6] = molecular target: Mitogen-activated protein kinase 10 (Mus musculus) (UniProt Q61831); test: JNK3 AlphaScreen Assay (AID 530; active = well fitted curve in either direction with a large enough effect, not every such curve was filed as active;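 note: kinase came from lysate of stimulated human HepG2 cells; signal reports phosphorylation of biotinylated GST-cJun 1-79 at Ser73 with 10 µM ATP; % is set by controls: 0 for no effect and ±100 for the full control effect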)
Outline: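 qHTS format: compounds tested as titrations against IL-1beta/TNF-alpha-activated HepG2 lysate JNK3 with biotin-GST-cJun substrate and 10 uM ATP at room temperature. Loss of anti-phospho-cJun AlphaScreen signal indicates inhibition.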

[7] = Cellular Toxicity (caspase-3) Renal Proximal Tubule (AID 667); conditions: renal proximal tubule cells; at 91.7 µM (top of the series) unless noted;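 note: cells exposed to compound for 16 hours at 37 °C before detection; 0% = DMSO basal and 100% = 10 µM staurosporine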
Outline: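 Primary rat proximal tubule cells, 1000/well, 5 h plating at 37 °C, then compound 16 h at 37 °C. Caspase-Glo 3/7 reagent, 1 h RT, luminescence. Normalized to DMSO (basal) and 10 uM staurosporine (100%); Hill-fit AC50.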

[8] = MultiTox-Fluor Cytotoxicity Assay - LYMP1-002 - Live Cells (AID 955); note: potency is the fitted concentration of half-maximal effect
Outline: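 Human lymphoblastoid LYMP1-002 cells, 2500/well in complete medium, rested 5 hr at 37 C, then exposed to compounds for 16 hr at 37 C. Live-cell protease cleavage of GF-AFC read by fluorescence (Ex/Em 405/510) after 60 min at room temperature; AC50 from Hill fits.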

[9] = MultiTox-Fluor Cytotoxicity Assay - LYMP1-003 - Live Cells (AID 962); note: potency is the fitted concentration of half-maximal effect
Outline: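 LYMP1-003 human lymphoblastoid cells (2500/well) in complete medium were preincubated 5 hr at 37 C, then exposed to compounds for 16 hr at 37 C. Live-cell protease cleavage of GF-AFC read by fluorescence (Ex/Em 405/510); AC50 from Hill fits.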

[10] = Cell Viability - LYMP2-008 (AID 980); note: nearly all actives have a fitted effect of over 60% in size; note: potency is the fitted concentration of half-maximal effect
Outline: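 Human lymphoblastoid cells (2500/well) were plated, held 5 hr at 37 C, then exposed to compounds for 24 hr at 37 C in complete medium. Intracellular ATP was read by CellTiter-Glo luminescence; AC50 from Hill-fitted concentration-response.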

[11] = qHTS assay for environmental chemicals that activate the Aryl hydrocarbon Receptor (AhR) signaling pathway (AID 651777); conditions: 1A2-DRE human hepatoma cells, luciferase, 24 h; activation: active compounds read high; note: nearly all actives have a fitted effect of over 15% in size; note: potency is the fitted concentration of half-maximal effect; for activation: % of control where 0% means no effect
Outline: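 Human hepatoma 1A2-DRE cells, stably carrying a dioxin response element and CYP1A2 promoter driving luciferase, were exposed to compounds for 24 hr at 37 C and 5% CO2. Luciferase signal was then read after 30 min One-Glo at room temperature.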

[12] = qHTS assay for small molecule agonists of the antioxidant response element (ARE) signaling pathway measured by Nrf2-dependant transcriptional activity - cell viability counter screen (AID 720653; active = well fitted curve in the direction sought with a large enough effect in the repeat runs; an effect the other way counts as inactive or inconclusive; note: potency is the fitted concentration of half-maximal effect; for max response: % is set by controls: 0 for no effect and ±100 for the full control effect); conditions: ARE-bla HepG2 viability, CellTiter-Glo ATP luminescence, 16 h; max response: active compounds read low
Outline: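 ARE-bla HepG2 cells treated with compounds for 16 h at 37C; this counter screen measures viability as intracellular ATP by CellTiter-Glo luminescence after 30 min at room temperature.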

| SMILES | Potency [1] | Potency [2] | Potency [3] | Potency [4] | Potency [5] | outcome [6] | caspase-3 activation [7] | Potency [8] | Potency [9] | Potency [10] | Potency [11] | activation [11] | max response [12] | Potency [12] |
| --- | --- | --- | --- | --- | --- | --- | --- | --- | --- | --- | --- | --- | --- | --- |
| CN(C)c1ccc(N=O)cc1 | > 92 µM | 2.5 µM (active) | 47.4 µM (active) | 42.1 µM (active) | 7.28 µM (active) | inactive | -9.93% | 5.01 µM (active) | 6.31 µM (active) | 1.26 µM (active) | 70.8 µM (active) | – | – | – |
| Oc1c(Cl)cc(Cl)cc1Cl | > 92 µM | – | > 92 µM | > 92 µM | > 92 µM | – | – | – | – | – | – | 0.15% and 1.58% | -6.96% and -8.43% | – |
| [CH3][Hg][Cl] | 26.7 µM (active) | 1.49 µM (active) | 33.3 µM (active) | 25.3 µM (active) | 17.4 µM (active) | inactive | -5.2% | 12.6 µM (active) | 20 µM (active) | 5.01 µM (active) | – | 1.1% | – | 25.1 µM (active) |
| OC(c1ccc(Cl)cc1)(c1ccc(Cl)cc1)C(Cl)(Cl)Cl | > 92 µM | – | > 92 µM | > 92 µM | > 92 µM | – | 1.02% | inactive | inactive | inactive | – | – | -1.65% | – |
| O=C(O)C1C(C(=O)O)C2(Cl)C(Cl)=C(Cl)C1(Cl)C2(Cl)Cl (centres undefined) | > 92 µM | > 92 µM | > 92 µM | > 92 µM | > 92 µM | inactive | -21% [at 91.7 µM, primary cells freshly taken from rat, solvent-only wells 0%, staurosporine 100%] | inactive | inactive | inactive | – | 0.623% | 5.57% | – |
| C(=NC1CCCCC1)=NC1CCCCC1 | > 92 µM | – | – | > 92 µM | – | inactive | 5.14% | inactive | inactive | 50.1 µM (active) | – | 2.78% and 1.69% | – | 7.94 µM (active) |
